In the library only some 3.5% were active in any assay of this set; here they are far more common.
MITF primary = inhibitors of human MITF; inhibition, % at 2.6 µM; 650,000 compounds, 0.91% hits; O75030; AlphaScreen MITF homodimerization, bead proximity signal; in the data active means inhibition above about 50%;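 further: 0% = vehicle wells with protein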
GPR151 activ = activators of human GPR151; Q8TDV0; PathHunter beta-arrestin GPR151 cells, luminescence; 650,000 compounds, 1% hits; activation, % at 11.2 µM; in the data active means activation above about 4.9%;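 further: 0% = median of compound wells and 100% = cells with positive control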
FBW7 act = human FBW7 E3 ligase activation, primary screen. normalized activity (activation), % at 26.1 µM. Q969H0. 650,000 compounds, 0.13% hits. AlphaScreen FBW7–phospho-cyclin E peptide binding, activator screen. AID 1259310; in the data active means normalized activity above about 1.9%;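 further: purified mutant Fbw7 with reduced substrate affinity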
TEAD-YAP block = TEAD-YAP interaction inhibition; HEK-TIYL cells, TEAD-Gal4/YAP UAS-luciferase luminescence; AID 1259422; inhibition, % at 9.12 µM; 640,000 compounds, 1.4% hits; in the data active means inhibition above about 32%;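 further: 0% = median of test compound wells and 100% = reference inhibitor wells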
GPR151 confirm = confirmation of human GPR151 activators; shares compounds with GPR151 activ; GPR151 PathHunter beta-arrestin cells, luminescence, 90 min; % of EA-reagent control over plate median; activation, % at 11.2 µM; 6,700 tested, under 10 active; AID 1508609;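 active means mean percent activation across replicates above the confirmation screen cutoff of 4.91%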
GPR119 counter = counter-screen for GPR151 activators: effect on human GPR119 | GPR119 PathHunter beta-arrestin cells, luminescence, 90 min; 0 = compound-well median, 100 = enzyme-acceptor control | shares compounds with GPR151 activ | activation, % at 11.2 µM | 6,700 compounds, 0.3% hits;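 active means mean percent activation in the counterscreen above 29.09%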;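 further: counterscreen on off-target GPR119 to flag nonselective hits from the GPR151 activator screen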
Target sequence (Q8TDV5 whole entry, looked up): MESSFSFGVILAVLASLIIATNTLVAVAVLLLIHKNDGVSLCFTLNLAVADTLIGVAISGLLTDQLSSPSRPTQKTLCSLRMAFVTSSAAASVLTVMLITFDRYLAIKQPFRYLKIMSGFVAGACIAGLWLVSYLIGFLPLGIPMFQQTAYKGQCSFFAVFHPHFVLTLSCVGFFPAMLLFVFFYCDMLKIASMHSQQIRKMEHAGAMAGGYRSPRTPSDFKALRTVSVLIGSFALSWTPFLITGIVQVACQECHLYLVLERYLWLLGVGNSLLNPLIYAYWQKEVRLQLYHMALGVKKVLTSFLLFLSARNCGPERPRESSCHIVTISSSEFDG
An asterisk follows results filed as active; / = no result given; ! = a repeat was not active.

SMILES | MITF primary | GPR151 activ | FBW7 act | TEAD-YAP block | GPR151 confirm | GPR119 counter
Cc1cccc(CNc2nc3nc(C)c(Cl)c(C)n3n2)c1 | 3 | 1 | 0 | -26 | / | /
Cc1oc(-c2ccc(Cl)cc2)nc1CS(=O)CC(=O)NC(C)c1ccccc1 (configuration not stated) | 15 | -1 | 1 | -7 | / | /
N#CCCNc1cc(-c2ccc(F)cc2)nc(-c2cccnc2)n1 | 1 | -2 | 0 | 5 | / | /
Cc1cc(C)c([N+](=O)[O-])c(C)c1C1C(C#N)=C(N)SC(N)=C1C#N | 7 | 3 | 0 | 8 | / | /
O=P(CCCO)(c1ccccc1)c1ccccc1 | 30 | 10* | 0 | -3 | 1 | 15
CCOc1c(S(=O)(=O)NCc2ccco2)ccc(Cl)c1Cl | 13 | 6.3* | 0 | 5 | -2 | -15
CCOc1ccc(S(=O)(=O)N(CC(=O)NCCSc2ccccc2)c2ccccc2)cc1 | 3 | 5.7* | 0 | 7 | 2 | 21
O=C(CN1CCCc2ccccc21)Nc1ccc(Br)cc1 | 4 | 12* | 0 | -3 | 0 | 5
COc1ccc(-c2cc3nc(C)c(CCC(=O)N4CCCC4)c(C)n3n2)c(OC)c1 | -4 | 1 | 0 | 6 | / | /
COc1ccccc1CN1CCC(N2CCN(C)CC2)CC1 | 46 | 0 | 0 | 10 | / | /
COc1cccc(/C=N/NC(=O)C(=O)NCC(C)C)c1O | 23 | 30* | -1 | -6 | -1 | -15
O=C(NC1CCSC1=O)c1cccc(C(=O)NC2CCSC2=O)c1 (configuration not stated) | -28 | 5.3* | 0 | -3 | 0 | -1
COc1ccc(C(=O)N2CCNC(=O)C2CC(=O)Nc2ccc(C)c(C)c2)cc1 (configuration not stated) | 13 | 5.6* | 0 | 10 | 1 | -6
O=C(CSc1nc2ccccc2[nH]1)Nc1ccccn1 | 7 | 0 | 0 | 13 | / | /
Cc1nc(SCC(=O)NNC(=O)c2cccs2)n[nH]1 | 10 | 5.8* | 1 | 0 | 0 | 1
O=C(Cc1cccs1)N/N=C\c1ccncc1 | 14 | 0 | 1 | 0 | / | /
Cn1c(SCC(N)=O)nnc1-c1cnccn1 | 8 | 1 | 0 | -4 | / | /
O=C1CC(c2cc3c(cc2[N+](=O)[O-])OCO3)c2ccc3ccccc3c2N1 (configuration not stated) | 0 | 12* | 0 | -1 | 1 | 0
Cc1ccccc1C(=O)Nc1ccc(S(=O)(=O)N2CCN(C)CC2)cc1 | -6 | 6.7* | 0 | 3 | 0 | 7
CCn1c(COc2ncnc3ccccc23)nc2cc(S(=O)(=O)N(C)C)ccc21 | 2 | 5.2* | 0 | -4 | -1 | 0
COc1ccc(OC)c(NC(=O)CSc2nc3n[nH]c(C)c3c(=N)n2-c2cc(Cl)ccc2C)c1 | 7 | 12* | 0 | 0 | 0 | 0
Cc1ccc(C)c(-c2csc(NC(=O)C3CSC4(C)CCC(=O)N34)n2)c1 (configuration not stated) | -2 | 2 | 0 | 11 | / | /
Cc1cccc(-c2noc(CCC(=O)Nc3ccc(Cl)cc3)n2)c1 | 4 | -2 | 1 | -3 | / | /
O=S1(=O)CC2N=C(Nc3ccccc3F)SC2C1 (configuration not stated) | 6 | 0 | 0 | 17 | / | /
O=C(N/N=C/c1ccc([N+](=O)[O-])cc1)c1cc(Br)cc(Br)c1O | -5 | 0 | 0 | -14 | / | /
SMILES | MITF primary | GPR151 activ | FBW7 act | TEAD-YAP block | GPR151 confirm | GPR119 counter
CC(C)C1C2CCC(C2)C1N (configuration not stated) | 10 | 5.3*! | 0 | 0 | -1 | -11
CC(C)c1ccc(OCC(=O)NCCCS(=O)(=O)N2CCc3ccccc3C2)cc1 | 1 | 8.2* | 0 | 2 | 1 | -1
CCOc1ccc(NC(=O)CCS(=O)(=O)c2ccc3c(c2)SCC(=O)N3)cc1 | 9 | 0 | 0 | -5 | / | /
COc1ccccc1CNC(=O)CCc1c(C)nc2c(c(C)nn2C(C)(C)C)c1C | 5 | 3 | 0 | 0 | / | /
CCNS(=O)(=O)c1ccc(CCC(=O)NC2CC2)cc1 | 11 | 6.7* | 0 | -12 | 0 | 10
CCc1ccc(CN2CCN(S(C)(=O)=O)CC2)cc1 | 41 | 1 | 0 | 16 | / | /
CCN(CC)c1ncnc2sc(C(=O)Nc3ccc(C)c(F)c3)c(C)c12 | 12 | 9.1* | 0 | 1 | -1 | 1
COc1ccc(-c2noc(N3CCN(Cc4ccc5c(c4)OCO5)CC3)n2)cc1 | 10 | 1 | 0 | 11 | / | /
CC(=O)Nc1ccc(S(=O)(=O)Nc2cc([N+](=O)[O-])ccc2F)cc1 | 3 | 0 | 1 | 1 | / | /
Cc1nnsc1C(=O)N1C2CCC1CC(c1ccc(F)cc1)C2 (configuration not stated) | -19 | 12* | 0 | 16 | 0 | 1
COc1ccc(OC)c(/C=C2\C(C)=C(C#N)c3nc(N)c(C#N)c(C)c32)c1 | -1 | 7.2* | 0 | -15 | 0 | 3
Cc1cn2c3c(=O)n(CC(N)=O)c(=O)n(C)c3nc2n1-c1ccc(Cl)cc1 | 5 | 5.7* | 0 | 3 | 0 | -4
CCSc1nc(-c2ccccc2)cc(-c2ccccc2OC)c1C#N | 9 | 0 | 0 | 2 | / | /
C(/C=C/c1ccccc1)=N/N1CCN(c2ccccc2)CC1 | 16 | 4.9* | 0 | -19 | -2 | -10
Cc1ccc2c(c1)cc(CN(Cc1ccco1)S(=O)(=O)c1ccccc1)c1nnnn12 | -12 | 6.7* | 0 | -11 | 0 | 5
CCOC(=O)c1cc2occc2n1CC(=O)N1CCCC1 | -4 | 7.4* | 0 | -3 | 1 | 1
O=C(Nc1nc2ccc(F)cc2s1)c1cccc(Oc2ccccc2)c1 | -3 | -1 | 0 | -11 | / | /
Oc1ccc(/C=N/Nc2nc3ccccc3[nH]2)c(O)c1O | 40 | -1 | -1 | -17 | / | /
CC(=O)Nc1ccc(NC(=O)COc2ccc(Br)cc2C)cc1 | 11 | 8.7* | 0 | -23 | 0 | -4
O=C(NCc1nc2ccccc2[nH]1)c1ccnc(N2CCOCC2)c1 | 20 | -1 | 0 | -1 | / | /
CC(C)CC(NC(=O)C1CCC(C)CC1)C(=O)Nc1cccnc1 (configuration not stated) | 10 | 7.4* | 0 | 13 | -1 | -11
Cc1ccc(-c2nc(-c3ccc(Br)cc3)[nH]c2-c2ccccc2)cc1C | -9 | 0 | 0 | 1 | / | /

Compound activity as filed in PubChem BioAssay.
